Most compounds without a hit are left out; they make up all but 7.3% or so of the library.
Tau ThT inhib: tau fibrillization inhibition (ThT binding); recombinant tau K18 P301L, heparin-induced fibrillization, ThT fluorescence; Potency, µM (highest dose often 57.4 µM), most hits filed as inhibitors; P10636; 270,000 tested, 2.1% active; further: nearly all actives have a fitted effect of over 55% in size
Target sequence (P10636 561-689 P618L limits assumed): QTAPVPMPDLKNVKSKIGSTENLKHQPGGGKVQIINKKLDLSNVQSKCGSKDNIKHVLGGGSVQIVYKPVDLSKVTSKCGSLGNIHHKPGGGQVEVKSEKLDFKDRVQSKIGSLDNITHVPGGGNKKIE
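Fibril formation assay: tau K18 P301L at 15 uM with trace Alexa 594 label, heparin inducer 20 uM, pH 7 sodium acetate buffer, 37 C for 6 hr; endpoint ThT signal.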
Gal4-VP16 FLuc: Gal4-VP16 reporter inhibition counter-screen; Drosophila S2 Gal4-VP16 UAS-luciferase, luminescence, 20 h; Potency, µM (highest dose often 53.6 µM), usual class: inhibitors; 310,000 tested, 3.5% active; AID 2546;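 further: Gal4-VP16 expression switched on by copper sulfate through the metallothionein promoter; nearly all actives have a fitted effect of over 50% in size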
Tau FP inhib: tau fibrillization inhibition (FP); P10636; K18 P301L tau heparin fibrillization, Alexa594 FP, 6 h; Potency, µM (doses to about 57.7 µM), most hits filed as inhibitors; 280,000 tested, 0.39% active; further: nearly all actives have a fitted effect of over 55% in size
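FP of Alexa 594-tau after heparin (20 uM) induction. Substrate: human K18 P301L, 15 uM unlabeled, 0.24 uM labeled. Buffer 100 mM sodium acetate pH 7. 6 hr, 37 C.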
Tau fluor counter: counter-screen for tau fibril formation inhibitors | tau K18 P301L Alexa594 fluorescence, heparin fibrillization | Potency, µM (series often up to 57.7 µM) | 280,000 tested, 0.93% active; further: nearly all actives have a fitted effect of over 55% in size
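Human tau K18 P301L (15 uM unlabeled, 0.24 uM Alexa 594-labeled) in 100 mM sodium acetate pH 7 with 20 uM heparin, 6 hr at 37 C. ThT 30 uM added, 1 hr ambient; Alexa 594 FP and total fluorescence read at 555/632 nm.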
RORg inh: ROR gamma (mouse) transcription inhibition | P51450 | Potency, µM (doses to about 53.6 µM), actives largely listed as inhibitors | Drosophila S2 Gal4-RORgamma UAS-luciferase reporter, 20 h | AID 2551 | 310,000 tested, 5.4% active; further: nearly all actives have a fitted effect of over 60% in size
Target sequence (P51450 whole entry, looked up, the tested form may be a part): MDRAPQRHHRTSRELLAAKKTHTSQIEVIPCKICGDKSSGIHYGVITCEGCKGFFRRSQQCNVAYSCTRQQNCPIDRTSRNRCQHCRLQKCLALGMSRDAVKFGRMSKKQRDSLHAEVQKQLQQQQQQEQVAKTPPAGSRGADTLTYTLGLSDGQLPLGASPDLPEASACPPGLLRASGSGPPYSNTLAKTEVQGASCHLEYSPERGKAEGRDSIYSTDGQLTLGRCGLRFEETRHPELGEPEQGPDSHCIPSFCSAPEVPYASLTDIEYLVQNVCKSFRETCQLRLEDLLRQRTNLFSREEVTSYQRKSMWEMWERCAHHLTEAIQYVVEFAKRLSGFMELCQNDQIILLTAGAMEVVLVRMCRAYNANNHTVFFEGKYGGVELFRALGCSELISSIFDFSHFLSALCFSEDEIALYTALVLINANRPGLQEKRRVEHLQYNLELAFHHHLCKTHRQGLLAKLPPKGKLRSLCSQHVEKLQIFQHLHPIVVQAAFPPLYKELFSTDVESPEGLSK
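In this cell-based reporter format, copper sulfate (700 uM final) drives Gal4–ROR gamma fusion expression from a metallothionein promoter in Drosophila Schneider cells; compounds preincubated 1 hr, reporter read after 20 hr at ambient temperature.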
A number is an active result; 0 = inactive; ? = inconclusive; - = no result shown; [ ] = another dose, or the depositor's remark. The call rests on the fitted dose curve; in most records, active means well fitted curve in the direction sought with a large enough effect; inconclusive means small, poorly fitted or top-dose-only effect, or another doubt; inactive means no such curve, though single readings can be large; an effect the other way counts as inactive or inconclusive.

SMILES | Tau ThT inhib | Gal4-VP16 FLuc | Tau FP inhib | Tau fluor counter | RORg inh
O=C(NCc1ccc2c(c1)OCO2)C1CC(=O)N(c2ccc(Cl)cc2)C1 (configuration not stated) | - | 0 | - | - | 0
Cc1ccc(Nc2nc(-c3ccc(O)c(O)c3)cs2)nc1 | 10µM | 6.3µM | 0 | 14µM[quencher] | 13µM
COc1cccc([C@@H]2Oc3ccc(Br)cc3C(=O)[C@H]2OC(=O)NCCOc2ccccc2)c1 | ? | 0 | 0 | 0 | 0
CC(=O)Nc1ccc(-c2csc(NC(=O)CC(NC(C)=O)c3ccccc3)n2)cc1 (configuration not stated) | - | 0 | - | - | 0
COc1ccc(OC(=O)NCCc2ccccc2)cc1 | 0 | 0 | 0 | 0 | 0
O=C(CCC(=O)N1CCCCC1)Nc1ccc(Cl)c(Cl)c1 | - | 0 | - | - | 0
Cc1ccc(NC(=O)c2cnn(-c3ccccc3)c2C)cc1C | - | ? | - | - | 5µM
O=S(=O)(c1ccccc1)c1nc(Nc2cccc(O)c2)sc1Cl | 0 | 0 | 0 | ? | 0
CCn1nc(C)c(CNC(=O)c2ccc(OC3CCN(Cc4ccccn4)CC3)cc2)c1C | - | 7.08µM | - | - | 0
COc1ccccc1/C=C/C(=O)Nc1ccc2c(c1)OCCO2 | ? | 0 | 0 | ? | 1.58µM
O=C(Nc1nccs1)C1CC2CCC1C2 (configuration not stated) | 0 | 0 | 0 | 0 | 7.94µM
O=C(O)Cc1ccc(NC(=O)Cc2ccc3ccccc3c2)cc1 | - | 0 | - | - | 0
CCCSCCCNC(=O)C1CCCN(c2nn3cc(-c4ccc(OC)cc4)nc3s2)C1 (configuration not stated) | ? | - | 0 | ? | -
CC(=O)N[C@H]1[C@H](O[C@@H]2c3ccc(c(Cl)c3)Oc3cc4cc(c3O[C@@H]3O[C@H](CO)[C@@H](O)[C@H](O)C3C)Oc3ccc(cc3Cl)C[C@H]3NC(=O)[C@@H](N)c5ccc(O)c(c5)Oc5cc(O)cc(c5)[C@H](NC3=O)C(=O)N[C@H]4C(=O)N[C@H]3C(=O)N[C@@H]2C(=O)N[C@@H](C(=O)O)c2cc(O)cc(O[C@H]4O[C@H](CO)[C@@H](O)C(O)[C@@H]4O)c2-c2cc3ccc2O)O[C@H](CO)[C@@H](O)[C@@H]1O (some centres not stated) | - | 0 | - | - | 0
CC1=CN2C(=N)/C(=C/c3ccc(Sc4ccc(Cl)cc4)o3)C(=O)N=C2S1 | 13µM | 4.5µM | 0 | ? | ?
CCC(=O)N1CCN(c2ccc(NC(=O)c3ccc(N4CCCC4)c([N+](=O)[O-])c3)cc2)CC1 | 0.63µM | 0 | 0 | 0 | 0[10 µM]
Cc1nn(-c2ccccc2)c(N2CCCC2)c1/C=N/NC(=S)Nc1ccccc1F | ? | 0.35µM | ? | ? | 0.35µM
Oc1ccc(CN2CCC(Cc3ccccc3)CC2)c2cccnc12 | ? | 4.47µM | 0 | 0 | 2.24µM
S=C(Nc1ccccc1Oc1ccccc1)Nc1cccc(Cl)c1Cl | 0 | ? | 0 | 0 | 13µM
COc1cc(/C=N/n2c(COc3ccccc3)n[nH]c2=S)cc(Br)c1O | - | 0 | - | - | 0
CCOC(=O)N1CCC(N2Cc3cccc(C(=O)Nc4ccc(OCC)cc4)c3C2=O)CC1 | - | 0 | - | - | 0
COc1ccc(Cn2c(=S)[nH]c3ccsc3c2=O)cc1 | 0 | 2.2µM | 0 | 0 | 1.4µM
COc1ccc(C(=O)NC(=S)N2CCOCC2)cc1Br | - | 1.1µM | - | - | 1.3µM
Cn1cccc1/C=C1\SC(=S)N(NC(=O)c2ccccc2O)C1=O | 7.9µM | 0 | 0 | ? | 0
CCC(CO)Nc1ncnc2c1cnn2-c1ccc(C)cc1 (configuration not stated) | 0 | - | 0 | 0 | -
SMILES | Tau ThT inhib | Gal4-VP16 FLuc | Tau FP inhib | Tau fluor counter | RORg inh
Cc1cc(C(=O)NNC(=S)NC2CCCCC2)cs1 | - | ? | - | - | 3.16µM
Cc1cccc(CC2CC(=O)N(c3nc4ccccc4s3)C2=O)c1 (configuration not stated) | 0 | 0 | 0 | 0 | 0
Cc1csc(NC(=O)c2sccc2C)n1 | - | ? | - | - | 0
COc1cccc(-n2ccn(CC(=O)c3ccc(F)cc3)c(=O)c2=O)c1 | 0 | - | 0 | 0 | -
CCn1c(CN2CCC(C)CC2)nc2cc(NC(=O)c3ccc([N+](=O)[O-])cc3)ccc21 | 0 | - | 0 | 0 | -
O=C(c1ccccc1)N(Cc1nc2ccccc2c(=O)[nH]1)C1CCCCC1 | 0 | 0 | 0 | 0 | ?
C[C@H](NC(=O)c1nc[nH]c1C(=O)N[C@@H](C)c1ccccc1)C(=O)OC(C)(C)C | 0 | 6.3µM | 0 | 0 | 2.8µM
O=C(Nc1nnc(C2=COCCO2)o1)c1ccc(S(=O)(=O)N2CCOCC2)cc1 | 0 | 0 | 0 | 0 | 11.2µM
C(=C\c1ccco1)/C=N/n1cnnc1 | 25µM | 0 | 32µM | 0 | 0
COC(=O)c1ccc2nc(-c3cccc(N)c3)cn2c1 | ? | 7.9µM | 0 | 0 | 6.3µM
CSc1ccc(C2c3c(oc4ccc(F)cc4c3=O)C(=O)N2c2ccc(C)cn2)cc1 (configuration not stated) | 0 | - | 0 | 0 | -
O=C1c2ccc([N+](=O)[O-])cc2NC(c2ccco2)N1/N=C/c1ccco1 (configuration not stated) | 13µM | 0 | 0 | ? | 0
CC1CC2=C(NC(=S)NC2c2ccccc2F)/C(=C/c2ccccc2F)C1 (configuration not stated) | 0 | 6.3µM | 0 | 0 | 2.8µM
O=C(Nc1nc2ccccc2[nH]1)c1ccc(Cl)cc1 | - | 2.8µM | - | - | 13µM
CC[C@@H]1C(c2cccc(C)c2)=NN(c2ccc(Br)cc2)[C@H]1C(=O)N1CCOC1=O | ? | 0 | 0 | 8.9µM[quencher] | 0
CC(C)C[C@H](NC(=O)c1nc[nH]c1C(=O)NCC(=O)OC(C)(C)C)C(=O)OC(C)(C)C | 0 | ? | ? | 0 | 7.08µM
Cc1ccc(-n2c3nc(=O)[nH]c(=O)c-3cc3c(C)nn(-c4ccccc4)c32)cc1Cl | 0 | - | 0 | 0 | -
CC1=C(c2ccc(C(C)C)cc2)S(=O)(=O)NC1=NCc1ccccc1C | 0 | - | 0 | 0 | -
Cc1cc(Nc2cccc(Cl)c2)nc2ccc(NC(=O)Cc3cccc(C(F)(F)F)c3)cc12 | ? | - | ? | 4µM[quencher] | -
Cn1nnnc1SCCCNCc1cc(Cl)ccc1OCc1ccccc1F | 0 | - | 0 | 0 | -
C(=C\c1nc2ccccc2[nH]1)/c1ccccc1 | 0 | 8.9µM | 0 | 0 | 7.1µM
COc1ccccc1N1CCN(C(C)C(=O)Nc2ccc(S(=O)(=O)N3CCOCC3)cc2)CC1 (configuration not stated) | 0 | 0 | 0 | 0 | 0
COc1cc(/C=C(\C#N)C(=O)NC2CCCCC2)ccc1OCc1ccc(C(=O)O)cc1 | 0 | ? | 0 | 0 | 13µM
COc1ccc(-c2noc(-c3nnn(-c4cc(C)ccc4C)c3N)n2)cc1 | 0 | - | ? | 0 | -
CN1CCN(c2ncc3nc(-c4ccccc4)c(=O)n(Cc4cccs4)c3n2)CC1 | - | 0 | - | - | 0
Cc1nn(C(=O)c2ccc3c(c2)OCO3)c(N)c1-c1ccccc1 | 0 | ? | 0 | 0 | ?
CCCCc1ccc(NC(=S)NN2CCOCC2)cc1 | 0 | 0 | 0 | 0 | 0
O=S1(=O)NC(CC2=CCCCC2)C2CCCCC2O1 (configuration not stated) | - | 0 | - | - | 0
COc1ccc(NC(=O)c2c(NCc3sccc3C)sc3c2CCCC3)c(OC)c1 | ? | - | 0 | ? | -
CCOC(=O)c1cnc2c(OC)cccc2c1Nc1ccc2c(c1)OCCO2 | ? | 18µM | 0 | 0 | 16µM

Compound activity from PubChem.
